The whole screen tested about 410,000 compounds, of which about 2,400 (0.59%) were called active. This is one part of a sample in which actives are shown more often than they occur. Values without a mark were called inactive. No stated cut-off is given here; in the data, active means max activation above about 30%; inactive means the rest. *1 amine or outer side, *2 acyl side, *3 side chain or, on linkers, in order; H or OH if unused. Where a SMILES comes first, the peptide text is derived from it. Bridges are numbered along the chain shown (N, C = ends). [ ]: non-standard residue; d: D form. The star is where a group is joined. X2 = NC1=N[C@@H]([C@H](N[*:1])C(=O)[*:2])C[C@H](O)N1; ΔAla(Z-3-ureido) = NC(=O)N/C=C(\N)C(=O)O; β3hOrn = NCCC[C@H](N)CC(=O)*; Dap = NC[C@H](N)C(=O)O
What follows are molecules tested against D(3) dopamine receptor (Homo sapiens) (UniProt P35462) (assay: qHTS of D3 Dopamine Receptor Agonist: qHTS). Settings: D3R DiscoveRx beta-arrestin cells, luminescence, 90 min; hits give high values.
Chain of D(3) dopamine receptor (Homo sapiens) (P35462 whole entry, looked up): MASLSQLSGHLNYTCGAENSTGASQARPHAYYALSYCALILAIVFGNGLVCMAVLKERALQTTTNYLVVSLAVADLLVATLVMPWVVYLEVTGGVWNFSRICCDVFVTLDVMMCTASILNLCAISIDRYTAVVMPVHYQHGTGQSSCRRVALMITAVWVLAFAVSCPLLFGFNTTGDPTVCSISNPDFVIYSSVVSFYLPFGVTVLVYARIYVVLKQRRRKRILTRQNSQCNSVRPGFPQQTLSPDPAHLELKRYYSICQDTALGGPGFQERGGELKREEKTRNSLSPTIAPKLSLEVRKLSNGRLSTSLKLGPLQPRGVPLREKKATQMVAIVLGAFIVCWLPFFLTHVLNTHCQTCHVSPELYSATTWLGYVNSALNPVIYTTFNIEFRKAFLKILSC
Method in brief: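 Cells at 1500/well, incubated overnight, then treated with pinned compounds (dopamine as control) for 90 min at 37 degrees C. DiscoveRx reagent added for 30 - 60 minutes at room temperature; luminescence read.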
For `COc1cccc(CNC(=O)CN2C(=O)CCc3cc(S(=O)(=O)N4CCOCC4)ccc32)c1`, the max activation was 7.79%.
Molecule `O=S(=O)(NCCS(=O)(=O)N1CCN(c2ccccc2)CC1)c1ccc(Cl)cc1` has a max activation of 0.296%.
Work on `Cn1c(=O)c2c(nc(Br)n2CCSc2nc3ccccc3o2)n(C)c1=O` yielded a max activation of 4.26%.
In the case of `Cc1ccc(CSc2oc(-c3cccs3)nc2S(=O)(=O)c2ccc(C)cc2)cc1`, the max activation is reported as 6.03%.
For `COC(=O)C1(S(=O)(=O)C2(C(=O)OC)CCCC2)CCCC1`, the max activation was 31% (active).
In the case of `CC(Oc1ccccc1)C(=O)N[C@@H]1C(=O)N2[C@@H]1SC(C)(C)[C@@H]2C(=O)O` (stereo not given in full), the max activation is reported as 8.72%.
Work on `COc1ccc(CCn2ccc(O)c(Cc3ccc(Cl)cc3Cl)c2=O)cc1OC` yielded a max activation of -10.8%.
`O=C(Cn1c(-c2cccs2)cc2ccccc21)NCCc1ccc(Cl)cc1` showed a max activation of -7.79%.
With `Cc1ccc(CCNC(=O)C2CCN(c3nnc(-n4cccc4CNc4ccc(C)cc4)s3)CC2)cc1` the max activation was 56.2% (active).
With `O=P(O)(O)OC[C@H](O)CO` the max activation was -12.8%.
In the case of `CCC(Cc1ccccc1)NS(=O)(=O)c1ccc2c(c1)NC(=O)CS2` (stereo not given), the max activation is reported as 34.1% (active).
With `Cc1ccc(NC(=O)CSc2nc3c([nH]c4ccccc43)c(=O)n2-c2ccccc2)cc1Cl` the max activation was -9.55%.
In the case of `Cc1oc2c(F)c(F)c(F)c(F)c2c1S(=O)(=O)Nc1cccc(C(F)(F)F)c1`, the max activation is reported as 39.8% (active).
With `COc1ccc(-c2noc(CSc3nnc(-c4ccccc4)n3-c3ccc(F)cc3)n2)c(OC)c1` the max activation was -1.45%.
Molecule `N#C/C(=C\c1cccc(F)c1)c1nc(-c2cc3c(ccc4ccccc43)oc2=O)cs1` has a max activation of 4.13%.
`CC(=O)Nc1cccc(NC(=O)CSc2cn(CC(=O)N3CCCC3)c3ccccc23)c1` was tested, and the max activation was 11.5%.
For `CCOc1ccccc1NC(=O)CCn1cnnn1`, the max activation was 4.34%.
For `COC(=O)c1ccc(NC(=O)CCc2c(C)nc3c(c(C)nn3-c3ccc(C)cc3)c2C)cc1`, the max activation was 4.91%.
For `Cc1ccccc1OCC(=O)Nc1c(C(=O)Nc2ccccc2F)oc2ccccc12`, the max activation was -10.6%.
`CCOc1ccc(Nc2nc(Cc3nnc(SCC(=O)c4ccc(C)cc4)o3)cs2)cc1` gave a max activation of 22.4%.
Molecule `CCCCC(CC)CNC(=O)C1CCN(S(=O)(=O)c2cccc3nsnc23)CC1` (stereo not given) has a max activation of -12.4%.
Work on `NCCC[C@H](N)CC(=O)N[C@H]1CNC(=O)[C@H]([C@H]2C[C@H](O)NC(N)=N2)NC(=O)/C(=C/NC(N)=O)NC(=O)[C@H](CO)NC(=O)[C@H](CO)NC1=O` (β3hOrn-[Dap]SS[ΔAla(Z-3-ureido)][X2]; lactam 1-C) yielded a max activation of 4.66%.
In the case of `Cc1ccc(CSc2nc3cccnc3n2Cc2ccc(C(=O)NC3CC3)cc2)cc1`, the max activation is reported as 2.04%.
`COc1cc(-c2nnc(NC(=O)CS(=O)(=O)c3ccc(Cl)cc3)o2)cc(OC)c1OC` was tested, and the max activation was -1.85%.
In the case of `CCn1c(CNC(=O)c2cc(OC)c(OC)c(OC)c2)cc2cc(C)ccc21`, the max activation is reported as 30.2% (active).
Work on `COc1ccccc1-n1c(-c2ccc(C)cc2)cn2c3c(=O)n(C)c(=O)n(C)c3nc12` yielded a max activation of -0.938%.
In the case of `COc1ccc2cc(CNc3ccc(OC)c(OC)c3)c(=O)n(CC(=O)Nc3ccccc3F)c2c1`, the max activation is reported as 2.84%.
`O=C(c1ccco1)n1nc(-c2ccc(Cl)cc2)nc1NCc1ccccc1` showed a max activation of -9.35%.
For `COc1ccc(-n2cnnc2SCC(=O)Nc2cccc(S(N)(=O)=O)c2)cc1`, the max activation was 0.641%.
For `CC(=O)Nc1ccc(C(=O)CSc2nnc(Cc3ccccc3)o2)cc1`, the max activation was 46.1% (active).
`COc1ccc(OC)c2sc(N3CCN(C(=O)C4COc5ccccc5O4)CC3)nc12` (stereo not given) showed a max activation of -1.78%.
`CCCCOc1ccc(-c2ncc(C(=O)OCC)c(N)n2)cc1` was tested, and the max activation was 85% (active).
For `Cc1ccc(S(=O)(=O)C(C#N)c2nc3ccccc3nc2N2CCCC2)cc1C` (stereo not given), the max activation was 44.8% (active).
`COc1ccc(OC)c(-c2csc(-c3c(N)c(C(=O)c4ccccc4)n4ccccc34)n2)c1` was tested, and the max activation was -12%.
`Cc1ccc(C)c(N2CCN(C(=O)CCc3nc(-c4cccc(C(F)(F)F)c4)no3)CC2)c1` showed a max activation of 11.8%.
For `O=C(Cn1nnc(-c2ccccc2)n1)NC(=O)NC1CCCC1`, the max activation was 4.92%.
Molecule `COc1cc2c(cc1CNC[C@H]1O[C@@H](n3cnc(C(N)=O)n3)[C@H](O)[C@@H]1O)OCO2` has a max activation of 4.9%.
In the case of `COc1ccc(-c2nc3cnccn3c2NC(C)(C)CC(C)(C)C)cc1O`, the max activation is reported as 4.14%.
For `NC(=O)C(=O)N/N=C/c1ccc([N+](=O)[O-])o1`, the max activation was -13.9%.
With `COc1ccc(-c2cn3c(n2)sc2cc(C(=O)Nc4ccccc4F)ccc23)cc1` the max activation was 35.4% (active).
In the case of `Cc1ccc(C(=O)Nc2ccc(OCc3cc(=O)n4c5c(sc4n3)CCCC5)cc2)cc1`, the max activation is reported as -4.47%.
With `COC(=O)[C@@H]1CC2=CC(=O)CC[C@]2(C)[C@@]23O[C@@H]2C[C@@]2(C)[C@@H](CC[C@@]24CCC(=O)O4)[C@H]13` the max activation was 3.79%.
In the case of `CCN=C1S/C(=C\c2cc(Br)ccc2OCC(=O)OCC)C(=O)N1CC`, the max activation is reported as 5.26%.
Work on `Oc1c(C(c2ccccc2Cl)N2CCOCC2)sc2nc(-c3ccco3)nn12` (stereo not given) yielded a max activation of -18%.
In the case of `COC(=O)c1c(NC(=O)C(C)Oc2ccc(Cl)c(C)c2)sc(C)c1C` (stereo not given), the max activation is reported as -8.23%.
In the case of `COc1ccc(C(=O)Nc2cccc(C(=O)OCc3cc(=O)n4c5c(sc4n3)CCCC5)c2)cc1`, the max activation is reported as -9.48%.
Molecule `CN[C@@H]1[C@H](O[C@H]2[C@H](O[C@H]3[C@H](O)[C@@H](O)[C@H](N=C(N)N)[C@@H](O)[C@@H]3N=C(N)N)O[C@@H](C)[C@]2(O)CO)O[C@@H](CO)[C@H](O)[C@H]1O` has a max activation of 4.88%.
`O=C1NS(=O)(=O)c2ccccc21` gave a max activation of 0.55%.
In the case of `COc1cc(C#Cc2ccc3cc(CCCO)oc(=O)c3c2)cc(OC)c1`, the max activation is reported as 41.1% (active).
`COc1ccc(NC(=O)c2sc3nc(-c4cc5cccc(OC)c5oc4=O)[nH]c(=O)c3c2C)cc1` gave a max activation of -8.2%.
With `c1ccc(-c2cnc(CN3CCN(c4ccccc4)CC3)o2)cc1` the max activation was 47.7% (active).
Molecule `Cc1c(NS(=O)(=O)c2cc(C(=O)NCCc3ccc(F)cc3)cc(Cl)c2Cl)c(=O)n(-c2ccccc2)n1C` has a max activation of 0.49%.
`CC(C)CCNC(=O)c1[nH]c(C(F)(F)F)nc1-c1ccccc1` was tested, and the max activation was 83.5% (active).
`Cc1cc(C)c(-c2n[nH]c3c2C(c2ccccc2F)N(CCO)C3=O)c(O)c1` (stereo not given) gave a max activation of -0.594%.
For `Cc1cc(C)cc(C(=O)N(CCc2ccccc2)C2=CC3CCC(C2)N3C)c1` (stereo not given), the max activation was -13.4%.

Reference: PubChem BioAssay AID652048 (National Center for Advancing Translational Sciences (NCATS), 2013)
Further: 0% is about no effect.
